From ChEMBL document CHEMBL4513216, “Probing the Open Global Health Chemical Diversity Library for Multistage-Active Starting Points for Next-Generation Antimalarials” (ACS Infect Dis, 2020) come the findings set out here.

SMILES strings stand for the structures. Among all 69,000 compounds or so, about 8,600 (12%) showed an effect of 50% or more. Only a selection was taken, and strong results are over-represented in it overall.

The experiment has as its system Plasmodium berghei. Put plainly: Screen against P. berghei liver stage (PbLuc), transformed with Luciferase, at 10uM. The experiment is classed as functional, HepG2. Particulars: tested at 10 uM.
As for `CCCNC(=O)CCOc1cccc(F)c1`, the INHIBITION is 14.465%.
For `Cc1cccc(=O)n1CCC(=O)N1CCC2(CC1)OCCCC2O` (stereo not given) the value was 24.2%.
The figure for `O=C(c1ccccc1F)N1CCC2(CC1)CC(N1CCCC1)CO2` (stereo not given) is 44.8%; for `Cc1ccc(C(=O)N2CC[C@@H]3CN(C4CCOCC4)CCO[C@@H]3C2)o1` it is 22.2%; for `CC(C)c1nn(C)c(N2CCOCC2)c1CNC(C)c1ccccn1` (stereo not given) it is 23.7%.
For `CN(C)C(=O)c1cnc2n1CCN(Cc1ccccc1)C2`, the INHIBITION was found to be 9.67%.
The figure for `Cc1noc(C)c1CN1Cc2cnn(C)c2C(COCC2CC2)C1` (stereo not given) is 54.4%; for `COc1cccc(CC(=O)NCc2cnc(C)nc2C2CCCN2C)c1` (stereo not given) it is 36.7%; for `CCc1nnc(CN(C)CC2CCCCC2)o1` it is 61.1%.
The figure for `CCOc1ncccc1C(=O)NC1CCCN(c2ncccn2)C1` (stereo not given) is -39.7%; for `COCCC(C)NCc1ccccc1-n1ccnc1` (stereo not given) it is 15.2%.
The figure for `Cc1c(C)n(Cc2ccncc2)c2nc3c(c(N)c12)CCCC3` is 44.1%.
In the case of `CN1[C@H](CN2CCCC2)C[C@@H]2CN(Cc3ccoc3)CC[C@@H]21`, the INHIBITION was found to be -14.3%.
As to `CNc1nc2cn(CCc3ccc(C)cc3)c(=O)c-2c[nH]1`, the INHIBITION stood at 3.52%.
For `COc1cc(-c2nc3c([nH]2)CCCNC3=O)ccc1OC(C)C`, the INHIBITION was -125%.
For `COc1cc(C(=O)N2CCCS2(=O)=O)ccc1OC(C)C` the value was 66.7%; for `COc1ccc(Cl)cc1CN(CC(N)=O)C(C)C`, -6.04%.
For `COc1ccc(S(=O)(=O)N2CCc3ccc(Cl)cc32)cc1C(=O)O`, the INHIBITION was -54.6%.
For `CCc1cnc(CNC(=O)NCCCO)s1` the value was -25.6%; for `Cn1c(CN2CCOCC2)nnc1C1CCN(C(=O)C2CCCC2)CC1`, 50.1%; for `CCN(CCO)C[C@@H]1CN(C(=O)c2sc3ccccc3c2C)C[C@@H]1CO`, 47.6%.
Regarding `CN(C)C(=O)COCC1CN(CC2CCOCC2)Cc2ncn(C)c21` (stereo not given), the INHIBITION is reported as 4.57%.
The figure for `Cc1ccc(CNCc2cccc3cn[nH]c23)c(OC2CCOC2)c1` (stereo not given) is 66%.
In the case of `Cc1cc(C(=O)NCC(C)N2CCc3ccccc32)on1` (stereo not given), the INHIBITION was found to be -25.9%.
For `CCn1cc(C(=O)NCCN2CCCc3ccccc32)c(C)n1`, the INHIBITION is given as 12.9%.
For `Cc1ccc(C(=O)O)cc1-c1cccc2c1CCNC2` the value was 15.8%.
For `O=C1CCc2cc(S(=O)(=O)NC(=O)c3ccc4c(c3)CCO4)ccc2N1` the value was 44.7%.
For `O=C(c1ccco1)N1CCC(n2nc(-c3ccco3)ccc2=O)CC1` the value was -8.12%; for `Cc1cccc(CN2C(=O)CCC23CCN(C(=O)NC(C)C)CC3)n1`, -40.5%.
For the molecule `CCO[C@@H]1CN(Cc2scnc2C)[C@@H]2CCCO[C@@H]21`, the INHIBITION was determined as -6.39%.
The figure for `Cn1nc2c(cc1=O)CN(Cc1nc(-c3ccccn3)no1)CC2` is -19.7%; for `O=C(CC1CCN(CCc2ccccc2)CC1)N1CCCOCC1` it is 33.2%.
Take `CCN(CC)c1ncnc2c1CCN(CC1CCOCC1)CC2`: the INHIBITION was 41.6%.
As to `COCCNS(=O)(=O)c1ccc(CNc2ncccc2C#N)cc1`, the INHIBITION came to 48.4%.
Take `CNC(=O)[C@H]1C[C@@H]2CN(S(=O)(=O)c3ccccc3)C[C@@H]2N1C`: the INHIBITION worked out at 30.1%.
For `Cn1nccc1-c1ccc2nc(C3CCNCC3)nn2c1` the value was -3.33%; for `CCS(=O)(=O)NCC(=O)N1CCC(c2cc3ccccc3[nH]2)CC1`, -17.8%.
The figure for `Cn1ccc(C(=O)NC2CCC23CCN(Cc2cnn(C)c2)CC3)c1` (stereo not given) is -28.7%.
Regarding `CC(=O)N1CCCCC[C@@H]2[C@@H]1[C@H](c1cccc(F)c1)CN2CCC(N)=O`, the INHIBITION came out at 32.95%.
Turning to `Cc1nc(CN2CCN(Cc3nccn3C)CC2)no1`, the INHIBITION stood at 33.7%.
For `CCNC(=O)Cc1ccc(NC(=O)NC(CC)c2ccncc2)cc1` (stereo not given) the value was 4.15%; for `Cc1ccc(CN2CC[C@@H]3[C@@H](CO[C@H]3CN3CCN(C)CC3)C2)cc1`, 23.3%.
The figure for `N#Cc1c(F)cccc1Nc1cnn(CC(N)=O)c1` is 65.4%; for `Cc1ccsc1C(=O)Nc1ccc(N2CCC(O)CC2)c(C#N)c1` it is 96.1%.
As to `COCC(=O)Nc1ccc2c(c1)C1(CCOCC1)CN2CCF`, the INHIBITION is recorded as -4.08%.
For `CN(Cc1ccsc1)C(=O)Nc1ccc(N(C)C)nc1` the value was 33.8%; for `COCCCn1ccc(NS(=O)(=O)c2cc(F)c(C)cc2F)n1`, 23.1%; for `CCn1cc(-n2cc3nc(N)[nH]cc-3c2=O)cn1`, -8.69%.
For `N#Cc1ccc(C(=O)N2CC[C@H]3[C@H]2CCN3CC2CCOCC2)cc1` the value was -13.4%; for `Cc1ccccc1N1CC2(CCCCN2CC2CC2)CC1=O` (stereo not given), 5.63%; for `Fc1cccc(-c2nnn3c2COCC(CNCc2nccs2)C3)c1` (stereo not given), 47.5%.
The figure for `Cc1ccc(N2C[C@H](C(=O)NCC3CC3)[C@@H]3CCO[C@@H]3C2)nn1` is 42.7%; for `COc1ccc(C)cc1NC(=O)CNc1ccn(CC(N)=O)n1` it is -41.6%.
As for `CCC1(CC)C(=O)NC(=O)N=C1Nc1ccc(C)cc1`, the INHIBITION stood at 27.5%.
For `CCc1nc(CN2CCCC(N(C)CCn3cccn3)C2)no1` (stereo not given) the value was 33.7%.
As for `Cc1noc(C)c1S(=O)(=O)NC(=O)COc1cccc(C(C)C)c1`, the INHIBITION is on record as 13.3%.
For `COc1cc2cc3c(nc2cc1OC)OCCN(CC1CC1)C3` the value was -7.66%; for `CC(C)c1cc(NC(=O)CN2CCC(C(N)=O)CC2)on1`, 9.64%.
The figure for `CCOCC1c2c(ncn2C(C)C)CCN1C(=O)C1CC1` (stereo not given) is 76.4%.
For `CN(CC(F)(F)F)C(=O)c1ccc(F)c(NS(C)(=O)=O)c1` the value was -43.5%.
For `CNc1nc(CNC(=O)Nc2ccc(OC(C)C)cc2F)cs1`, the INHIBITION is 72.3%.
On to `CCc1nnc2n1CCN(C(=O)c1ccc3c(c1)nnn3C)C2`, for which the INHIBITION was -8.66%.
Turning to `CC(CN1CCOC1=O)NC(=O)c1cccc(C#N)c1` (stereo not given), the INHIBITION amounted to 42.1%.
For `Cn1ccnc1N1CCN(C(=O)Cc2ccccc2)CC1` the value was 34.2%; for `Cc1nc(CNCC2Cn3nncc3CO2)cs1` (stereo not given), 5.89%.
